Screening data from PubChem.
FAS TE block: FAS thioesterase domain inhibitors, primary screen, biochemical, fluorescence intensity, uHTS | Fatty acid synthase (Homo sapiens), P49327 | recombinant FAS-TE, OMFH fluorogenic substrate, fluorescence endpoint | AID 602261, 2012 | inhibition, % at 15 µM | 0.67% of 360,000 active;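 active = compounds whose normalised, plate-corrected inhibition of enzyme fluorescence in the single-dose primary screen is 50% or more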
PLC-beta3 inh: human PLC-beta3 inhibitors, primary screen, biochemical, fluorescence; 1-phosphatidylinositol 4,5-bisphosphate phosphodiesterase beta-3 (Homo sapiens), Q01970; Purified PLC-beta3, fluorogenic substrate; inhibition, % at 12.2 µM; 0.18% of 370,000 active; in the data active = inhibition above about 11%
PLCg1 inh: PLC-gamma1 enzyme inhibitors, primary screen, biochemical, fluorescence, purified enzyme; 0.84% of 370,000 active; fluorogenic substrate; inhibition, % at 12.2 µM; in the data active = inhibition above about 9.5%
Target sequence (P19174 whole entry, looked up): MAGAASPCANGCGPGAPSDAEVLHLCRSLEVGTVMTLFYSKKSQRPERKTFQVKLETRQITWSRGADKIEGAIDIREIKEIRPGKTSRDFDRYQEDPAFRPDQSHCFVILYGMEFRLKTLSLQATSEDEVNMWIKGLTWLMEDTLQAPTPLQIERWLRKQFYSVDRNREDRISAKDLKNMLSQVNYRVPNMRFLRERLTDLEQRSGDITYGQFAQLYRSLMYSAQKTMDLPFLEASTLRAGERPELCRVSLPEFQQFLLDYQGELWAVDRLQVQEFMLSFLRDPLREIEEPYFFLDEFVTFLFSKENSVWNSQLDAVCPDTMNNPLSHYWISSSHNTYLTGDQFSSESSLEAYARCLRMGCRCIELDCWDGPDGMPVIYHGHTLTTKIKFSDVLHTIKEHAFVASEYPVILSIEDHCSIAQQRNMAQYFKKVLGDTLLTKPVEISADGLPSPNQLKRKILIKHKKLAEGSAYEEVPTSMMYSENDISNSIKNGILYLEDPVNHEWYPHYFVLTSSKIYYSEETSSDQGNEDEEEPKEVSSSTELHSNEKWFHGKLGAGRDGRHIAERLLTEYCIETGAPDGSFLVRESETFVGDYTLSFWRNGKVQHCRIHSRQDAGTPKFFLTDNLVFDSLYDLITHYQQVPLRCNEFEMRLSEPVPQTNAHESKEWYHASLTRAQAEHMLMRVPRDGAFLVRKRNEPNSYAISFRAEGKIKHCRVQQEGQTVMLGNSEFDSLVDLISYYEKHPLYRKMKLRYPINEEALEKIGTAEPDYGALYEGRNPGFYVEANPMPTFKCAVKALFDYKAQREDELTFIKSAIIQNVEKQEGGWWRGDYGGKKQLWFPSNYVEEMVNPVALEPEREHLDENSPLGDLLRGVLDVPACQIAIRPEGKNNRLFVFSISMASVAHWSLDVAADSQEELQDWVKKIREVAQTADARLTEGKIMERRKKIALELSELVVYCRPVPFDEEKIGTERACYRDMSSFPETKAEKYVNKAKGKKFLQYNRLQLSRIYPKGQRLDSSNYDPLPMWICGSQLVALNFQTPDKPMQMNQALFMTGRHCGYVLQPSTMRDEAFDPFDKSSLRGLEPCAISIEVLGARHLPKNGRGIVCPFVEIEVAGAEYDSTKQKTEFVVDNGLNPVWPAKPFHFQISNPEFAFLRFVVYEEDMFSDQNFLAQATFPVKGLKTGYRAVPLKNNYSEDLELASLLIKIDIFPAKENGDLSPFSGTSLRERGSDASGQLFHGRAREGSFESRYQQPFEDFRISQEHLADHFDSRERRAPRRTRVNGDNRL
Cardio protect: cardioprotection against H2O2-induced cell death, primary screen, uHTS, H9c2 cells, ATPLite luminescence; H9c2 cardiomyocytes, H2O2 injury protection, 2 h; protection from H2O2 cell death, % at 20 µM; 0.63% of 360,000 active;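 active = compounds giving at least 50% protection of heart cells from peroxide-induced death in the single-dose screen, raw or plate-pattern-corrected value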
FAS-TE inh conf: FAS thioesterase domain inhibitors, confirmation, biochemical, fluorescence intensity, single concentration; shares compounds with FAS TE block; inhibition, % at 15 µM; 45% of 2,300 active; recombinant FAS-TE, OMFH fluorogenic substrate; AID 624325, 2012;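 active = compounds inhibiting the enzyme by at least 50% at 15 µM in any one of the replicates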
Of the large screens only hits and unclear results are named; the others gave an inactive call (follow-up assays come after a bar, where shown). The list is not random: actives were taken first. Their share in the collection is about 2.2%.

C[C@H]1[C@@H](NCc2cccs2)CC[C@@]23CCCN2C(=O)CCC[C@@H]13	none (no result: FAS TE block, Cardio protect)
C[C@@]12C(=O)Nc3cc(F)ccc3C(=O)N1[C@H]1c3ccccc3OC[C@@H]1[C@@H]2c1ccccc1	FAS TE block 69 (no result: PLC-beta3 inh, PLCg1 inh) | FAS-TE inh conf 48
O=C(CN1CCC(NC(=O)Nc2ccc(Cl)cc2)CC1)Nc1ccc2c(c1)OCCO2	none (no result: FAS TE block, Cardio protect)
COc1ccc2c(c1OC)c(=O)n1c3ccc(OC(C)C(=O)NCCCN4CCOCC4)cc3c3ccnc2c31 (stereo unspecified)	none (no result: PLC-beta3 inh, PLCg1 inh)
O=C(Cc1ccc(NC(=O)C2CCCN(C(=O)C3CCCC3)C2)cc1)Nc1ccc(C(=O)N2CCOCC2)cc1 (stereo unspecified)	none
COc1ccc2c(c1)[C@H]1[C@H](CO2)[C@H](c2ccccc2)[C@@]2(C)C(=O)N[C@H](C)C(=O)N12	none
CC(C)c1ccc(OC[C@@H](O)CN2CCC(C(O)(c3ccccc3)c3ccccc3)CC2)cc1	none (no result: FAS TE block, Cardio protect)
CCc1cccc(NC(=O)COC(=O)c2cc([N+](=O)[O-])ccc2N2CCOCC2)c1	FAS TE block 87 | FAS-TE inh conf 89
O=C(Nc1nc2ncccn2c1-c1ccc(F)c(F)c1)c1ccccc1	none (no result: FAS TE block, Cardio protect)
O=C(O)C1CCCCN1C(=O)c1ccc(S(=O)(=O)N2CCCCCC2)cc1 (stereo unspecified)	none
Cc1ccc(-c2nnc3n2N=C(c2ccc(-c4ccccc4)cc2)CS3)cc1	none (no result: FAS TE block, Cardio protect)
COc1ccc2[nH]c3c(c2c1)CCN1C(=O)C(CC(=O)NCCc2ccccn2)C[C@H](C(=O)N2CCOCC2)[C@@]31CCC1CCCC1 (stereo partly specified)	FAS TE block 61 | FAS-TE inh conf 46
O=C(NC1CCCCCC1)C1CCN(S(=O)(=O)c2cnc[nH]2)CC1	none
Cc1ccc2ccc(C(Nc3ccccc3)c3ccccc3)c(O)c2n1 (stereo unspecified)	none (no result: FAS TE block, Cardio protect)
CN(C)C(=O)CCc1ccc2c3c([nH]c2c1)[C@]1(CCC2CCCC2)[C@@H](C(=O)N2CCOCC2)C[C@H](CC(=O)NCCc2ccccn2)C(=O)N1CC3	none
Cc1ccccc1S(=O)(=O)N1C[C@H]2[C@H]3C(=O)N(C4CCCCC4)C(=O)[C@H]3CC(=O)[C@H]2[C@@H]1c1ccc(Cl)cc1	FAS TE block 73 | FAS-TE inh conf inactive
CCCCCCCCNC(=O)/C(C#N)=C/c1ccccc1[N+](=O)[O-]	FAS TE block 57 | FAS-TE inh conf 73
Cc1ccc(NS(=O)(=O)c2cccc(C(=O)N/N=C/c3c(C)nn(-c4ccccc4)c3N3CCCC3)c2)c(C)c1	FAS TE block 51 | FAS-TE inh conf inactive
O=C(N[C@H](Cc1ccccc1)C(=O)NCCN1CCOCC1)[C@H]1O[C@@H](n2ccc(=O)[nH]c2=O)[C@H](O)[C@@H]1O	none (no result: FAS TE block, Cardio protect)
Cc1cc(NC(=O)c2ccc(Cl)cc2)c(C)cc1O	none
C=C(C)CSc1ncc(-c2cccc(C(F)(F)F)c2)cn1	FAS TE block 58 | FAS-TE inh conf 36
CC(C)CC(NC(=O)c1ccc(Cl)cc1)C(=O)OCc1cc([N+](=O)[O-])cc2c1OCOC2 (stereo unspecified)	FAS TE block 52 | FAS-TE inh conf inactive
c1ccc(-n2c(SCc3cccc4ccccc34)nnc2-c2ccncc2)cc1	none (no result: FAS TE block, Cardio protect)
COc1ccc(OC)c(C(=O)c2coc3ccc(O)c(CN(C)C)c23)c1	none
COc1ccc(C2(c3ccc(OC)cc3)NC(=O)N(CC(=O)NCC(F)(F)F)C2=O)cc1	none
COc1ccc2c(c1)c(C(C)=O)c(C)n2-c1ccc(C(C)=O)cc1	none
CC1Nc2ncnc(N3CCN(c4ccccc4)CC3)c2N(Cc2ccc(Br)cc2)C1=O (stereo unspecified)	Cardio protect 61.7
Cc1cc(C(F)F)n2nc(C(=O)Nc3cccc(S(=O)(=O)N4CCOCC4)c3)nc2n1	none
O=C(CCCn1c(SCc2cccc([N+](=O)[O-])c2)nc2ccccc2c1=O)NCC1CCCO1 (stereo unspecified)	FAS TE block 86 | FAS-TE inh conf inactive
O=C1OCCN1C(=O)[C@H]1[C@H](c2ccccc2)C(c2cccc(Cl)c2)=NN1c1ccccc1	FAS TE block 56 (no result: PLC-beta3 inh, PLCg1 inh) | FAS-TE inh conf inactive
Cc1cccc(C2=NN(c3ccccc3)[C@@H](C(=O)N3CCOC3=O)[C@@H]2c2ccc(Cl)cc2)c1	FAS TE block 56 | FAS-TE inh conf inactive
O=C(Nc1ccc(Cc2ccncc2)cc1)c1cc([N+](=O)[O-])ccc1N1CCOCC1	FAS TE block 82 | FAS-TE inh conf 88
CCNc1ccc(C(=O)N/N=C/c2c(C)nn(-c3ccccc3)c2N2CCCC2)cc1[N+](=O)[O-]	FAS TE block 70 | FAS-TE inh conf inactive
Cn1cccc1C(=O)N1CCN(S(=O)(=O)c2ccc([N+](=O)[O-])cc2)CC1	none (no result: FAS TE block, Cardio protect)
COc1ccc(OC)c(S(=O)(=O)N2CCCC(c3noc(-c4ccc(C)cc4)n3)C2)c1 (stereo unspecified)	none (no result: FAS TE block, Cardio protect)
CCOc1ccc(NC(=O)COC(=O)c2cc([N+](=O)[O-])ccc2N2CCOCC2)cc1	FAS TE block 61 | FAS-TE inh conf inactive
O=C(CC(=O)N/N=C\c1ccc([N+](=O)[O-])cc1)NCCc1ccccc1	FAS TE block 52 | FAS-TE inh conf 50
CC(=O)OCc1nc2sc(C)c(C)c2c(=O)[nH]1	Cardio protect 51.3
O=C(CN1CCN(S(=O)(=O)c2ccc(Cl)c(C(F)(F)F)c2)CC1)NC(=O)NC1CCCCC1	FAS TE block 77 | FAS-TE inh conf 20
Cc1csc(NC(=O)CCNC(=O)c2ccc([N+](=O)[O-])cc2)n1	FAS TE block 68 | FAS-TE inh conf 71
COCCCNC(=O)CC1C[C@H](C(=O)N2CCOCC2)[C@@]2(CCC3CCCC3)c3[nH]c4ccc(OC)cc4c3CCN2C1=O (stereo partly specified)	FAS TE block 53 | FAS-TE inh conf 64
CCOc1cccc(/C=N/N=C/c2cccc(OCC)c2O)c1O	none
NC(=O)COC(=O)c1c2c(nc3ccccc13)CCC2	none
C=CCC[C@H](Cc1ccc(F)cc1)C(=O)OC[C@@H](Cc1c[nH]c2ccccc12)NC(=O)[C@H](CC=C)CC(=O)NCCO	none
CSCC[C@H](NC(=O)c1cc([N+](=O)[O-])ccc1Cl)c1nc2ccccc2[nH]1	FAS TE block 63 | FAS-TE inh conf inactive
Cc1cc(N=CC2=C(O)CC(C)(C)CC2=O)no1	none
Cc1ccc(C(=O)OCC(=O)Nc2cccc(S(=O)(=O)N3CCCCC3)c2)o1	none
Oc1ccccc1N=Cc1c(O)ccc2oc3c(c12)CCCC3	none
